Data on 5 compounds can be found in PubChem BioAssay (EPA / NIEHS).

Assay [1] concerns the target Transcription factor E2F1 (Homo sapiens) (UniProt Q01094). Description: ATG_E2F_CIS: Attagene CIS-FACTORIAL HepG2 Assay for human E2F Transcription Factor 1 (AID 2282935). The settings on record: HepG2 Attagene cis-reporter, E2F reporter RNA transcripts; actives raise or lower the signal. The method in brief: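 Fluorescent RT-PCR products, digested with HpaI for 2 h at 37 C, are separated by capillary electrophoresis. Source RNA comes from transfected HepG2 cultures treated for 24 h.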

Assay [2] can be described thus: ATG_E_Box_CIS: Attagene CIS-FACTORIAL HepG2 Assay for human Enhancer Box (E-box) (AID 2282936). The settings on record: HepG2 E-box cis-reporter transcription, actives raise or lower the signal. Summed up:
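Fluorescent reporter fragments separated by capillary electrophoresis gave the signal; mRNA came from HepG2 cells transfected with cis-element reporters and treated 24 h. Curves fitted bidirectionally relative to DMSO controls.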

Assay [3] can be described thus: ATG_M_61_CIS: Attagene CIS-FACTORIAL HepG2 Assay for M61 Transcription Factor (Internal Marker) (AID 2282937). The note with it: HepG2 Attagene CIS-FACTORIAL M61 internal marker reporter; actives raise or lower the signal. Summed up: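 Readout: fluorescent reporter mRNA fragments resolved by capillary electrophoresis after RT-PCR. Transiently transfected human HepG2 cells carried MRTU constructs reporting endogenous TF activity; 24 h chemical exposure; gain or loss of signal fitted relative to DMSO.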

Assay [4] can be described thus: ATG_EGR_CIS: Attagene CIS-FACTORIAL HepG2 Assay for human Early Growth Response 1 (EGR1) (AID 2282938). The settings on record: HepG2 Attagene CIS-FACTORIAL EGR reporter mRNA; actives raise or lower the signal. Summed up:
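Read-out: fluorescent reporter-mRNA fragments resolved by capillary electrophoresis after RT-PCR, 24 h post-dose in transiently transfected HepG2. Endogenous transcription-factor activity reported via cis-element-regulated reporter units; gain or loss fitted relative to DMSO.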

The nature of assay [5]: ATG_M_19_CIS: Attagene CIS-FACTORIAL HepG2 Assay for M19 Transcription Factor (Internal Marker) (AID 2282939). The note with it: HepG2 Attagene CIS-FACTORIAL M19 internal marker reporter; actives raise or lower the signal. Summed up: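 Internal marker readout, fitted in both directions against DMSO, from HepG2 cells carrying transfected cis-element reporter constructs; RT-PCR and capillary electrophoresis of reporter mRNA after 24 h exposure.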

Assay [6] can be described thus: ATG_ERE_CIS: Attagene CIS-FACTORIAL HepG2 Assay for Estrogen Response Element (ERE) (AID 2282940). The settings on record: HepG2 ERE cis-reporter, Attagene RNA transcript; actives raise or lower the signal. Summed up:
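After 24 h compound treatment, RNA from transfected HepG2 cells was reverse-transcribed, reporter cDNA PCR-amplified, FAM-labelled, HpaI-cut and resolved by capillary electrophoresis. ERE-driven cis reporter transcripts reflect endogenous factors; gain or loss scored against DMSO.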

Assay [7] in a line: ATG_Ets_CIS: Attagene CIS-FACTORIAL HepG2 Assay for human Erythroblast Transformation Specific (ETS) (AID 2282941). The settings on record: HepG2 ETS cis-reporter transcription, actives raise or lower the signal. Summed up:
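Bidirectional fit versus DMSO of reporter mRNA signal, detected by RT-PCR and capillary electrophoresis in HepG2 cells transiently transfected with cis-element reporters and dosed 24 h.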

In assay [8] the target is Hepatocyte nuclear factor 3-beta (Homo sapiens) (UniProt Q9Y261). Description: ATG_FoxA2_CIS: Attagene CIS-FACTORIAL HepG2 Assay for human Forkhead box A2 (FOXA2) (AID 2282942). The note with it: HepG2 cis-reporter transcription factor activity, 24 h; actives raise or lower the signal. The method in brief: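 Readout: fluorescent reporter transcripts resolved by capillary electrophoresis after RT-PCR. Transiently transfected HepG2, 24 h compound exposure, endogenous TF activity at cis promoter elements. Gain or loss of signal fitted relative to DMSO.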
Sequence of Hepatocyte nuclear factor 3-beta (Homo sapiens) (Q9Y261 whole entry, looked up): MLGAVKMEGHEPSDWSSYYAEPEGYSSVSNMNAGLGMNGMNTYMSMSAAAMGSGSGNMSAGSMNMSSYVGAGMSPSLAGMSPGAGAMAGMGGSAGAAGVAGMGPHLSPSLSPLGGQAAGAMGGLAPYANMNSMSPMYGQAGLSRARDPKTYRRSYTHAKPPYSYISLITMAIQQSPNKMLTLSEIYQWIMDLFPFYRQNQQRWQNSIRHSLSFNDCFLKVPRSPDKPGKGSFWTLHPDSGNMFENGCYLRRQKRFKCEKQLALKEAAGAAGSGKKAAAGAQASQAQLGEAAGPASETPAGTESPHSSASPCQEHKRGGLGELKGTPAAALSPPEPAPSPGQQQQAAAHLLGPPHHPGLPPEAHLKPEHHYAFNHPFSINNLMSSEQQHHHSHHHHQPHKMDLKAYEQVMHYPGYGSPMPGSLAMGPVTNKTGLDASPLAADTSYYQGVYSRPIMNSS

The nature of assay [9]: ATG_FoxO_CIS: Attagene CIS-FACTORIAL HepG2 Assay for human Forkhead box O (FoxO) (AID 2282943). The note with it: HepG2 Attagene cis-reporter, FoxO element, mRNA; actives raise or lower the signal. Summed up:
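HepG2, transient MRTU transfection (cis element, endogenous TFs). Dose 24 h. TriZol RNA → oligo(dT) RT → PCR → 6-FAM primer extension → HpaI cut → CE. Gain/loss vs DMSO.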

Assay [10] is described as follows: ATG_GLI_CIS: Attagene CIS-FACTORIAL HepG2 Assay for human Zinc Finger Protein GLI1 (AID 2282945). The note with it: HepG2, Attagene cis-factorial reporter mRNA, GLI element; actives raise or lower the signal. Summed up: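 Bidirectional curve fits relative to DMSO, using reporter mRNA levels from RT-PCR plus capillary electrophoresis. Cells were HepG2 transiently carrying cis-regulated reporter constructs, harvested 24 h after dosing.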

Assay [11] has as its target Bile acid receptor (Homo sapiens) (UniProt Q96RI1). Kind of assay: ATG_IR1_CIS: Attagene CIS-FACTORIAL HepG2 Assay for human Nuclear Receptor Subfamily 1 Group H Member 4 (NR1H4), IR1 submotif (AID 2282946). The note with it: IR1 reporter transcription, actives raise or lower the signal. Summed up: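 HepG2 cells transiently transfected with multiplexed cis-element reporter units read endogenous transcription factor activity. After 24 h compound exposure, reporter mRNA was quantified by RT-PCR, fluorescent labelling, HpaI digestion and capillary electrophoresis; bidirectional fitting versus DMSO baseline.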

The nature of assay [12]: ATG_ISRE_CIS: Attagene CIS-FACTORIAL HepG2 Assay for human Interferon Regulatory Factor 1 (IRF1) binding to an Interferon-Stimulated Response Element (ISRE) (AID 2282948). The note with it: HepG2 ISRE cis-reporter (Attagene), mRNA transcription readout; actives raise or lower the signal. The method in brief: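 Uses HepG2 liver cells transfected with cis-regulated reporters and measures mRNA 24 h post-dosing through RT-PCR, primer-extension labelling and capillary electrophoresis, with DMSO as negative control.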

The nature of assay [13]: ATG_M_32_CIS: Attagene CIS-FACTORIAL HepG2 Assay for M32 Transcription Factor (Internal Marker) (AID 2282949).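 Note: background control marker of the multiplexed CIS panel rather than a real target.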 The note with it: HepG2 Attagene cis-factorial M32 reporter, mRNA; actives raise or lower the signal. The method in brief: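 Using DMSO as baseline, bidirectional curve fits were applied to reporter mRNA signals. These came from transiently transfected HepG2 cells exposed for 24 h, with RNA analysed by RT-PCR, FAM primer extension, HpaI digestion and CE.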

Assay [14] is described as follows: ATG_M_06_CIS: Attagene CIS-FACTORIAL HepG2 Assay for M06 Transcription Factor (Internal Marker) (AID 2282950). The settings on record: HepG2 Attagene CIS-FACTORIAL M06 internal marker reporter; actives raise or lower the signal. The method in brief:
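Serves as a background control readout. Transfected HepG2 exposed to compounds for 24 h, then reporter transcripts quantified by fluorescent RT-PCR and capillary electrophoresis. Both directions fitted against DMSO baseline.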

For assay [15], the target named is Hypoxia-inducible factor 1-alpha (Homo sapiens) (UniProt Q16665). Kind of assay: ATG_HIF1a_CIS: Attagene CIS-FACTORIAL HepG2 Assay for human Hypoxia Inducible Factor 1 (HIF1A) (AID 2282951). The note with it: HepG2 Attagene cis-factorial HIF1a reporter transcription; actives raise or lower the signal. Summed up:
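RT-PCR/capillary electrophoresis fluorescence readout of reporter transcripts from endogenous-TF-driven cis elements in transfected HepG2 cells, 24 h exposure; activity fitted in both directions against DMSO controls.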

Assay [16] concerns the target Hepatocyte nuclear factor 6 (Homo sapiens) (UniProt Q9UBC0). Kind of assay: ATG_HNF6_CIS: Attagene CIS-FACTORIAL HepG2 Assay for human Hepatocyte Nuclear Factor 6 (HNF6) (AID 2282952). The note with it: HepG2 Attagene cis-factorial HNF6 reporter transcription; actives raise or lower the signal. Summed up:
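Readout: fluorescent reporter-transcript fragments resolved by capillary electrophoresis after RT-PCR, reflecting endogenous factor activity in transfected HepG2. Exposure 24 h. Gain or loss of signal fitted bidirectionally against DMSO.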

For assay [17], the target named is Heat shock factor protein 1 (Homo sapiens) (UniProt Q00613). Description: ATG_HSE_CIS: Attagene CIS-FACTORIAL HepG2 Assay for human Heat Shock Transcription Factor 1 (HSE) (AID 2282953). The settings on record: HepG2 HSE cis-reporter, Attagene RNA transcription; actives raise or lower the signal. Summed up: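 Endogenous transcription factor activity in transiently transfected HepG2, read as reporter mRNA by RT-PCR with fluorescent capillary electrophoresis after 24 h. Gain or loss of signal fitted versus DMSO baseline.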
Sequence of Heat shock factor protein 1 (Homo sapiens) (Q00613 whole entry, looked up): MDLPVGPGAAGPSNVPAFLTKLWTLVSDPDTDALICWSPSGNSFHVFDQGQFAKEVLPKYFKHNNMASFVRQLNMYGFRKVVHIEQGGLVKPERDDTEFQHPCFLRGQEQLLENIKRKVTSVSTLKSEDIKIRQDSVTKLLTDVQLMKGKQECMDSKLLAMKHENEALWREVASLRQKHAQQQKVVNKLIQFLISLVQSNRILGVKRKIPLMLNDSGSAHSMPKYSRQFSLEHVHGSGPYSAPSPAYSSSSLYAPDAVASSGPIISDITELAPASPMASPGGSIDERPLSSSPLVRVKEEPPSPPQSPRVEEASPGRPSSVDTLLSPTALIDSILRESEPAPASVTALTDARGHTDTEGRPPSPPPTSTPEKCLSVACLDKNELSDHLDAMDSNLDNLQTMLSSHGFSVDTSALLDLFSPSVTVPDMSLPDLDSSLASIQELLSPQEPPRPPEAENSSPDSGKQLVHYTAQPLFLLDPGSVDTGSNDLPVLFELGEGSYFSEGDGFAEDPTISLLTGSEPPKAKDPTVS

Assay [18] in a line: ATG_MRE_CIS: Attagene CIS-FACTORIAL HepG2 Assay for human Metal Responsive Element (MRE) (AID 2282954). The note with it: HepG2 MRE cis-reporter transcription, Attagene multiplex; actives raise or lower the signal. The method in brief: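 Multiplexed cis-reporter assay in human HepG2 liver cells, 24 h incubation with test chemical. Reporter transcripts measured by RT-PCR and capillary electrophoresis; values from bidirectional curve fitting versus DMSO.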

Assay [19] can be described thus: ATG_GRE_CIS: Attagene CIS-FACTORIAL HepG2 Assay for human Glucocorticoid Response Elements (GRE) (AID 2282947). The settings on record: HepG2 GRE cis-reporter, Attagene multiplex mRNA; actives raise or lower the signal. The method in brief: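 Multiplexed cis-reporter mRNA induction, HepG2, 24 h post-dose. RT-PCR, FAM-labelled, HpaI-digested amplicons by CE. Bidirectional fit vs DMSO.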

The structures appear in SMILES notation. Calls of active or inactive are those of the source. Rule for the calls: active = hit-call score of the fitted dose curve at least 0.9, where 1 is the maximum; inactive = score below 0.9.

Sequence of Hepatocyte nuclear factor 6 (Homo sapiens) (Q9UBC0 whole entry, looked up, the tested form may be a part): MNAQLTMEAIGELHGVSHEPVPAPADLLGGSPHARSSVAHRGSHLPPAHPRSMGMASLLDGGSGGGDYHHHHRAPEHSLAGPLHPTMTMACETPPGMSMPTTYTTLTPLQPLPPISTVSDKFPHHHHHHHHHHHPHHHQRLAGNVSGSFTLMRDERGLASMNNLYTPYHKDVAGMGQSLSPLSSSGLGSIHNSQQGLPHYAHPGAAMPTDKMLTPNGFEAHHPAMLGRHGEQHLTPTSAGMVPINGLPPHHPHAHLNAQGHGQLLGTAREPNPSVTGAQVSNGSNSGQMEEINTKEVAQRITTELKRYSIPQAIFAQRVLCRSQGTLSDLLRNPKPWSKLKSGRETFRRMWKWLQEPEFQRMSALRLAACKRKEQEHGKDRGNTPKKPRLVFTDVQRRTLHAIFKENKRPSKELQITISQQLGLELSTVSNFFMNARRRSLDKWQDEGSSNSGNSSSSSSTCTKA
Sequence of Bile acid receptor (Homo sapiens) (Q96RI1 whole entry, looked up): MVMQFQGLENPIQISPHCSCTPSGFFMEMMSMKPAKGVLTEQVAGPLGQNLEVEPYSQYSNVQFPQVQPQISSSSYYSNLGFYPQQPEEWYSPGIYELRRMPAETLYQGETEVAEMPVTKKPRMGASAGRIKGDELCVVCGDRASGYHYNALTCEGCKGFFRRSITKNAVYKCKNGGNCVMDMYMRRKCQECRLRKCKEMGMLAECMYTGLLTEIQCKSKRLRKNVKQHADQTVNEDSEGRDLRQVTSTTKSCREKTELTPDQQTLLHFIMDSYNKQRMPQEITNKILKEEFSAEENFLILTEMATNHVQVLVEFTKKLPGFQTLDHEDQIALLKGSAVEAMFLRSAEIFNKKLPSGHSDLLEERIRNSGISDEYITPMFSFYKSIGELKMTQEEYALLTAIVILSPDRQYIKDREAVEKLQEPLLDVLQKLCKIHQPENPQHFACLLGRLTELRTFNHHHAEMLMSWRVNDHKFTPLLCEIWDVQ
Sequence of Hypoxia-inducible factor 1-alpha (Homo sapiens) (Q16665 whole entry, looked up): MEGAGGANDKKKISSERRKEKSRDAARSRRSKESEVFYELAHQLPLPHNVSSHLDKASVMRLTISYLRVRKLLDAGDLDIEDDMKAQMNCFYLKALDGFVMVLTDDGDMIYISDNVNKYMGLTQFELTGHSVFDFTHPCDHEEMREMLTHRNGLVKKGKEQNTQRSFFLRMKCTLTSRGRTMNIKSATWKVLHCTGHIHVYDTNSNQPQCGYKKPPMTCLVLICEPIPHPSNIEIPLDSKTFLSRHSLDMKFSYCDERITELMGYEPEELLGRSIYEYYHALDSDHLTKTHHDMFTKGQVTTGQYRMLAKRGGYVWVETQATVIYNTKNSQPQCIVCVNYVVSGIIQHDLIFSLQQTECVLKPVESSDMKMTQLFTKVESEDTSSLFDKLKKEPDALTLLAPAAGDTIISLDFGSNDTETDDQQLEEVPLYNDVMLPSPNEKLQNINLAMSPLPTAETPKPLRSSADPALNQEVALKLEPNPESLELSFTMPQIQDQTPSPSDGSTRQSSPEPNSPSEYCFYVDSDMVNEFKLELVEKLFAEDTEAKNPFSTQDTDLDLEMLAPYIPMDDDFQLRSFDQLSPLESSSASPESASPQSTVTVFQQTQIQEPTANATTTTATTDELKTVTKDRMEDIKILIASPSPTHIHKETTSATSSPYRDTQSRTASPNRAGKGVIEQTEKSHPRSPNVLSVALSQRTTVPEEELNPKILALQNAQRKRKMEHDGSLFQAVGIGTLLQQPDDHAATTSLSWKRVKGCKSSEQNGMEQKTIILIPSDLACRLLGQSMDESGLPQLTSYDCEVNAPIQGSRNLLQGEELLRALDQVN
Sequence of Transcription factor E2F1 (Homo sapiens) (Q01094 whole entry, looked up): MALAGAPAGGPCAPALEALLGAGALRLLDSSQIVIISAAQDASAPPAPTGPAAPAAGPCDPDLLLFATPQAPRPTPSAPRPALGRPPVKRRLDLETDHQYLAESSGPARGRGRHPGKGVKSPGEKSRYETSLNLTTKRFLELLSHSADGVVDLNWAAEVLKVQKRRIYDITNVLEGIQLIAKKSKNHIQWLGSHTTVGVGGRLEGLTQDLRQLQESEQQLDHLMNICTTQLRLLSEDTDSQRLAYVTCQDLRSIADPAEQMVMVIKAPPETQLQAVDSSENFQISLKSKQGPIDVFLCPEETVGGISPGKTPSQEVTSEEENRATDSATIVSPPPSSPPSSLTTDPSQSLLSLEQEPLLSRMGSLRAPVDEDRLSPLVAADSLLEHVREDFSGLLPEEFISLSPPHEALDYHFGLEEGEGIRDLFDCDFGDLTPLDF

For the compound `COc1ccc([N+](=O)[O-])cc1N`, the compound was called inactive in assay [1], in [2], in [3], in [4], in assay [5] and in assay [6]. Further, the compound was called inactive in assay [7], in assay [8], in assay [9], in [10], in assay [11] and in assay [12]. Besides, the result in [13], in assay [14], in [15], in assay [16], in [17] and in assay [18] was inactive.

As a reminder, the AC50 is the concentration giving half of the maximal activity seen. For `CCN(CC)CCNc1ccc(CNC=O)c2sc3ccc(OC)cc3c(=O)c12`, the compound was classed as inactive in [1], in [2], in assay [3], in [4], in assay [5] and in assay [8]. For the same compound, the call in assay [9], in assay [10], in assay [12], in assay [13], in assay [14] and in assay [18] was inactive. In addition, the AC50 in assay [6] was 0.722 µM (active); in [7], 1.42 µM (active); in [11] it was 1.19 µM (active); in [19], 1.85 µM (active); in [15] it was 0.515 µM (active); in assay [16] it was 0.947 µM (active). Besides, the AC50 in assay [17] is 1.85 µM (active).

On to `C[C@@H]1C[C@H]2[C@@H]3CCC4=CC(=O)C=C[C@]4(C)[C@@]3(F)[C@@H](O)C[C@]2(C)[C@@]1(O)C(=O)COP(=O)(O)O`, for which the call in [1], in assay [2], in assay [3], in [4], in assay [5] and in assay [6] was inactive. The compound was classed as inactive in assay [7], in assay [8], in assay [9], in [10], in assay [12] and in assay [13]. Moreover, the call in [14], in assay [15], in assay [16], in [17] and in assay [18] was inactive. Moreover, the concentration at half-maximal activity (AC50) in [19] is 77.6 nM (active) [middle of 4 runs].

For the compound `NCC(F)(F)C(F)(F)C(F)(F)C(F)(F)C(F)(F)C(F)(F)C(F)(F)F`, the compound was called inactive in assay [1], in [2], in [3], in assay [4], in [5] and in assay [6]. The call in [7], in [8], in assay [9], in assay [10], in assay [11] and in [19] was inactive. Moreover, the outcome in [12], in assay [13], in [14], in assay [15], in assay [17] and in [18] was inactive.

Take `O=C(/C=C/c1ccc(O)cc1)CC(=O)/C=C/c1ccc(O)cc1`: the call in assay [1], in assay [3], in assay [5], in assay [6], in assay [7] and in [8] was inactive. Moreover, the result in [9], in assay [10], in [19], in assay [13], in [14] and in assay [15] was inactive. Moreover, the half-maximal activity concentration (AC50) in [2] was 26.7 µM (active); in assay [4] it was 11.5 µM (active); in assay [11] it was 29 µM (active); in assay [12], 8.84 µM (active); in assay [17], 20.3 µM (active); in assay [18] it was 10.8 µM (active).
